{"source": "PubChem BioAssay (EPA / NIEHS)", "note": "Several values for one entry are separate records, joined by “and”; a condition that tells them apart may be missing. Identical values can stand only once. Activity calls are given as the source filed them. Rule for the calls: active = hit-call score of the fitted dose curve at least 0.9, where 1 is the maximum; inactive = score below 0.9.", "data": [{"read-out": "Collagen IV, COL4A1 (gene 1282)", "experiment": "BSK_MyoF_CollagenIV: BioMAP Diversity Plus: MyoF Assay for Collagen IV Biomarker Activity (AID 2284247)", "conditions": "primary human lung fibroblasts", "experimental": "BSK_MyoF is a cell-based, multiplexed-readout assay that uses lung fibroblasts, […], with measurements taken at 24 hours after chemical dosing in a microplate: 96-well plate.BSK_MyoF_CollagenIV is an assay component measured in the BSK_MyoF assay. It measures Collagen IV antibody related to regulation of gene expression using ELISA technology.Data from the assay component BSK_MyoF_CollagenIV was analyzed at the endpoint, BSK_MyoF_CollagenIV, in the positive analysis fitting direction relative to DMSO as the negative control and baseline of activity. Using a type of binding reporter, gain or loss-of-signal activity can be used to understand protein changes. To generalize the intended target to other relatable targets, this assay endpoint is annotated to the 'cell adhesion molecules' intended target family, where the subfamily is 'collagen'.\nThe levels of cell surface (or secreted, indicated by the prefix \"s\") biomarker endpoints were measured by ELISA. Overt cytotoxicity to cells in confluent adherent cultures (all systems other than the BT system) was assessed by measuring total protein levels using sulforhodamine B (SRB) staining in parallel cultures at the time of biomarker measurements, indicated as SRB endpoints. For proliferation assays for adherent cell types, individual cell types are cultured at sub-confluence and relative cell numbers quantified by SRB staining at time points optimized for each system (48 h: 3C and CASM3C systems; 72 h: BT and HDF3CGF systems; 96 h: SAg system). SRB was performed by staining cells with 0.1% SRB after fixation with 10% TCA and reading wells at 560 nm.Viability and proliferation of PBMC (T cells) was quantified by Alamar Blue reduction for the SAg and BT systems. For PBMC viability (referred to as PBMC Cytotoxicity within the assay endpoint names), cells were plated (75,000/well in a 96-well plate) and then chemical samples added for 1 h before addition of activators, SEB and TSST-1 (20 ng/mL final concentration each). Cells were incubated for 90 h. Then, Alamar Blue (20 uL/well) (Invitrogen, Cat DAL1100) was added for 6 h, and the plates were read with a fluorescence microplate reader at 546/580 nm (excitation/emission). For PBMC proliferation, cells were plated and activated as above but incubated for only 16 h prior to addition of Alamar Blue. Plates were read after 6 h.", "values": [{"compound": "CCCCCCCCCC/C=C/C1CC(=O)OC1=O", "note": "(stereo not given)", "outcome": "inactive"}, {"compound": "Cc1cc(-n2nc3ccc(Cl)cc3n2)c(O)c(C(C)(C)C)c1", "outcome": "inactive"}, {"compound": "CCCCCCCCCCCCCCCCCC[N+](C)(C)C", "AC50": "3.72 µM (active)"}, {"compound": "O=C(C(=O)c1ccccc1)c1ccccc1", "AC50": "0.913 µM (active)"}, {"compound": "OC(C(F)(F)F)(C(F)(F)F)C(O)(C(F)(F)F)C(F)(F)F", "AC50": "13.6 µM (active) and 13.9 µM (active)"}, {"compound": "CCCCCCC(O)CCCCCCCCCCC(=O)OC", "note": "(stereo not given)", "outcome": "inactive"}, {"compound": "CCCCCCCCCCC1CO1", "note": "(stereo not given)", "outcome": "inactive"}, {"compound": "CC[N+](CC)(CC(=O)Nc1c(C)cccc1C)Cc1ccccc1", "outcome": "inactive"}, {"compound": "Cc1cccnc1", "outcome": "inactive"}, {"compound": "CC(C)CC(=O)CC(C)CC(C)C", "note": "(stereo not given)", "outcome": "inactive"}, {"compound": "COC(=O)/C=C\\C(=O)OC", "outcome": "inactive"}, {"compound": "Oc1cccc2ccccc12", "outcome": "inactive"}, {"compound": "Sc1nc2ccccc2s1", "outcome": "inactive"}, {"compound": "CN(C)CCC(c1ccc(Cl)cc1)c1ccccn1", "note": "(stereo not given)", "outcome": "inactive"}, {"compound": "CN(C)c1ccc(C(c2ccccc2)c2ccc(N(C)C)cc2)cc1", "AC50": "11.9 µM (active)"}]}]}
